High-throughput results from PubChem BioAssay.
This is a sample that favours compounds with a hit; in the whole collection about 2.5% have one here.
Apoferritin bind – binds horse apoferritin like a general anesthetic | apoferritin/1-aminoanthracene competitive binding, fluorescence | 0.074% of 350,000 active | Potency, µM (top dose mostly 77.5 µM), usual class: inhibitors | P02791; active = well fitted inhibition curve with a large enough effect; inconclusive = small, poorly fitted or top-dose-only effect; inactive = no such curve, though single readings can be large or run the other way; also: nearly all actives have a fitted effect of over 20% in size
Target sequence (P02791 2-175 limits assumed): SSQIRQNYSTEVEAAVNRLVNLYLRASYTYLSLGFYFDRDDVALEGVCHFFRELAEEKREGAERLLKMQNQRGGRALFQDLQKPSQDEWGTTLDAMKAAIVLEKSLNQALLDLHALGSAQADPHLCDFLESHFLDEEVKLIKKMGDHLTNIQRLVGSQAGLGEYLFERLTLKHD
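Steps: apoferritin (10 uM) was premixed with half-saturated 1-AMA in PBS, compounds were pin-transferred, plates stood 10 min at room temperature, fluorescence was read at 380/535 nm, and curves were fitted with a Hill equation.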
D2 antagonist – antagonizes the human D2 dopamine receptor. P14416. HEK293 TREx D2 cells, calcium flux, dopamine EC80. inhibition, % at 10 µM. 2% of 340,000 active. AID 485344; in the data active = inhibition above about 30%; inactive = below that, where a call was filed
Target sequence (P14416 whole entry, looked up): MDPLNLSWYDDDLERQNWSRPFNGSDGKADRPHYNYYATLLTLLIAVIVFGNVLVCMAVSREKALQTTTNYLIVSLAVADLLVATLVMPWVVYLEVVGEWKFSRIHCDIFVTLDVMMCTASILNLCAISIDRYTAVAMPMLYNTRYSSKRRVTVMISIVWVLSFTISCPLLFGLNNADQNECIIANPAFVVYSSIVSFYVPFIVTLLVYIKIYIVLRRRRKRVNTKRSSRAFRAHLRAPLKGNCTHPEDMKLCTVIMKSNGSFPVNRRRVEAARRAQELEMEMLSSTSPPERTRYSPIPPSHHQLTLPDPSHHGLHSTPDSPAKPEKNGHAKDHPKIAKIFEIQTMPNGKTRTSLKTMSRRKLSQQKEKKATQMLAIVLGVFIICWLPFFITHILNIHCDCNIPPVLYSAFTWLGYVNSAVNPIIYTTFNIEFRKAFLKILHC
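Cells plated overnight at 30 C with tetracycline; no-wash calcium dye, 30–90 min RT; 10 s baseline; compound pinned; 180 s read; EC80 dopamine added; another 180 s read.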
D2 ag-1 – human D2 receptor agonism in beta-arrestin assay | DiscoveRx PathHunter D2 beta-arrestin, luminescence, 90 min; 100% = 57 uM dopamine signal | activation, % (no concentration beside the values) | 0.084% of 360,000 active | AID 624465; in the data active = activation above about 40%; inconclusive = between about 15% and that limit
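Agonist mode: compounds alone added to overnight-plated D2 PathHunter cells for 90 min at 37 C, with 57 uM final dopamine (EC100) defining full response. Beta-arrestin recruitment detected by chemiluminescent reagent, read after 1 h at ambient temperature.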
D2 ag-2 – D2 dopamine receptor (human) agonism. HEK293 T-REx D2 cells, calcium flux agonist mode. activation, % at 2 µM. 0.53% of 340,000 active;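 active = activation over 3 SD above normal in the single-dose calcium agonist read, cut at about 30% in these data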
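Agonism is scored from calcium flux in a force-coupled, inducible HEK293 cell line expressing D2, read kinetically for 180 s after compound addition against dopamine controls.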
D2 PAM-1 – D2 dopamine receptor (human) potentiation; 0.34% of 340,000 active; HEK293 T-REx D2, calcium flux, EC20 dopamine potentiation; potentiation, % at 10 µM; AID 485347;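 active = potentiation over 3 SD above the plate norm, cut at about 30% in these data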
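Cells plated with tetracycline inducer and held overnight at 30 C; calcium dye loaded 30–90 min at room temperature; baseline taken, compound added and read 180 s; EC20 dopamine then added and read 180 s.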
D2 PAM-2 – human D2 receptor positive allosteric modulation | DiscoveRx D2 beta-arrestin cells, luminescence, 90 min; 100% = 57 uM dopamine signal | P14416 | 0.23% of 360,000 active | AID 624464 | potentiation, % (concentration not given with the values); in the data active = potentiation above about 50%; inconclusive = mostly about 30% to 49%
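PathHunter beta-arrestin assay in DiscoveRx D2 cells. Compounds were added with an EC20 of dopamine (50 nM final) for 90 min at 37 deg C. Luminescence was read 1 h after detection reagent, with 57 uM dopamine as the EC100 control.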
Hits are given with their value.

Results for O=C(C1CCN(c2nnc(-n3cccc3)s2)CC1)N1CCN(Cc2ccc3c(c2)OCO3)CC1 ?
Apoferritin bind: inactive; D2 antagonist: 32; D2 ag-1: inactive; D2 ag-2: 71; D2 PAM-1: inactive; D2 PAM-2: inactive

What do the screens show for `O=C(NCC(c1ccco1)N1CCCC1)c1cc2ccccc2s1` (configuration not stated)?
D2 antagonist: 35; D2 ag-1: inactive; D2 ag-2: inactive; D2 PAM-1: inactive; D2 PAM-2: inactive

What do the screens show for `CCCCn1c(/N=C/c2ccc(N(C)C)cc2)nc2ccccc21`?
Apoferritin bind: inactive; D2 antagonist: inactive; D2 ag-1: inactive; D2 ag-2: inactive; D2 PAM-1: 49; D2 PAM-2: inactive

How did CCN1CCN(c2nc3ccccn3c(=O)c2/C=C(\C#N)S(=O)(=O)c2ccccc2)CC1 do in these assays?
Apoferritin bind: inactive; D2 antagonist: 33.6; D2 ag-1: inactive; D2 ag-2: inactive; D2 PAM-1: inactive; D2 PAM-2: inactive

What do the screens show for `COc1ccccc1CCNC(=O)C(=O)NCC1OCCN1S(=O)(=O)c1ccc(F)cc1` (configuration not stated)?
Apoferritin bind: inactive; D2 antagonist: inactive; D2 ag-1: inactive; D2 ag-2: inactive; D2 PAM-1: inactive; D2 PAM-2: inactive

What do the screens show for `O=C(OCCC12CC3CC(CC(C3)C1)C2)c1ccc(NCc2cc(O)ccc2O)cc1`?
D2 ag-1: inconclusive; D2 PAM-2: 63.9

Results for CC1(C)Cc2ccccc2C2=NNC(=O)C2=N1 ?
Apoferritin bind: inactive; D2 antagonist: inactive; D2 ag-1: inactive; D2 ag-2: inactive; D2 PAM-1: inactive; D2 PAM-2: inactive

Results for Cn1c(C(=O)N2CCC(C(=O)N3CCN(Cc4ccc5c(c4)OCO5)CC3)CC2)cc2sccc21 ?
Apoferritin bind: inactive; D2 antagonist: inactive; D2 ag-1: inactive; D2 ag-2: inactive; D2 PAM-1: inactive; D2 PAM-2: inactive

How did O=C(c1cnccn1)N1CCCC(N2CCN(c3cccc(Cl)c3)CC2)C1 (configuration not stated) do in these assays?
Apoferritin bind: inactive; D2 antagonist: inactive; D2 ag-1: inactive; D2 ag-2: 37; D2 PAM-1: inactive; D2 PAM-2: inactive

Results for Cc1sc(NC(=O)CSc2nc(N)n(CC(=O)c3ccccc3)n2)c(C#N)c1C ?
Apoferritin bind: inactive; D2 antagonist: inactive; D2 ag-1: inactive; D2 ag-2: 32.7; D2 PAM-1: inactive; D2 PAM-2: inactive

How did Cc1ccc(C)c(CN2CCC(CNC(=O)Nc3cccc(Cl)c3C)CC2)c1 do in these assays?
Apoferritin bind: inactive; D2 antagonist: inactive; D2 ag-1: inactive; D2 ag-2: inactive; D2 PAM-1: inactive; D2 PAM-2: inactive

Results for Cc1ccc2[nH]c(C)c(CCNC(=O)C3CCCCC3C(=O)OCC(F)(F)F)c2c1 (configuration not stated) ?
Apoferritin bind: inconclusive; D2 antagonist: inactive; D2 ag-1: inactive; D2 ag-2: inactive; D2 PAM-1: inactive; D2 PAM-2: inactive

Results for O=C(COC(=O)CNC(=O)C1CCCCC1)Nc1ccc(F)c([N+](=O)[O-])c1 ?
D2 ag-1: inactive; D2 PAM-2: inactive

What do the screens show for `CC(=O)c1cccc(N2C(=NC(=O)CCc3ccccc3)SC3CS(=O)(=O)CC32)c1` (configuration not stated)?
Apoferritin bind: inactive; D2 antagonist: 32; D2 ag-1: inactive; D2 ag-2: inactive; D2 PAM-1: inactive; D2 PAM-2: inactive

What do the screens show for `COC(=O)CCCCCNc1ccc(C(=O)OC)cc1N`?
Apoferritin bind: inactive; D2 antagonist: inactive; D2 ag-1: inactive; D2 ag-2: 37; D2 PAM-1: inactive; D2 PAM-2: inactive

What do the screens show for `CCN(CC)CCn1c(NCc2ccc(OC)cc2)nc2ccccc21`?
Apoferritin bind: inactive; D2 antagonist: 75; D2 ag-1: inactive; D2 ag-2: inactive; D2 PAM-1: inactive; D2 PAM-2: inactive

How did Cn1cc(S(=O)(=O)c2ccccc2)c(=O)c2cc(F)c(N3CCCCC3)cc21 do in these assays?
Apoferritin bind: inactive; D2 ag-2: inactive; D2 PAM-1: inactive

Results for O=C(CSc1ccccc1F)NNC(=O)c1ccncc1 ?
D2 antagonist: inactive; D2 ag-1: inactive; D2 ag-2: inactive; D2 PAM-1: inactive; D2 PAM-2: inactive

Results for O=C(CNc1ccc(C(F)(F)F)cc1[N+](=O)[O-])OCC(=O)c1ccccc1 ?
Apoferritin bind: 28µM; D2 antagonist: inactive; D2 ag-1: inactive; D2 ag-2: inactive; D2 PAM-1: inactive; D2 PAM-2: inactive

What do the screens show for `Cc1ccc(S(=O)(=O)Nc2ccc(Nc3ccccc3)cc2)cc1`?
Apoferritin bind: inactive; D2 antagonist: inactive; D2 ag-1: inactive; D2 ag-2: inactive; D2 PAM-1: inactive; D2 PAM-2: inactive

Results for Cc1ccc2cccc(NC(=S)NC(=O)c3ccccc3)c2n1 ?
Apoferritin bind: inactive; D2 antagonist: inactive; D2 ag-1: inactive; D2 ag-2: inactive; D2 PAM-1: 33; D2 PAM-2: inactive

What do the screens show for `CCc1ccc(Oc2nc3c(C)cccn3c(=O)c2/C=C(\C#N)c2nc3ccccc3[nH]2)cc1`?
Apoferritin bind: inconclusive; D2 ag-2: inactive; D2 PAM-1: inactive

How did CCOC(=O)c1cccc(NC(=O)CSc2nnc(-c3ccoc3C)n2CCOC)c1 do in these assays?
Apoferritin bind: inactive; D2 antagonist: inactive; D2 ag-1: inactive; D2 ag-2: inactive; D2 PAM-1: inactive; D2 PAM-2: inactive

Results for O=C(Nc1ccc2c(c1)OCCO2)c1cc2ccccc2o1 ?
Apoferritin bind: inactive; D2 antagonist: 32.6; D2 ag-1: inactive; D2 ag-2: inactive; D2 PAM-1: inactive; D2 PAM-2: inactive

What do the screens show for `CC(C)CC(=O)Nc1ccc(-c2cn3cccnc3n2)cc1`?
Apoferritin bind: inactive; D2 antagonist: inactive; D2 ag-1: inactive; D2 ag-2: inactive; D2 PAM-1: inactive; D2 PAM-2: inactive

What do the screens show for `COC(=O)C1=NN(c2cccc3ccccc23)C2C(=O)N(c3ccccc3OC)C(=O)C12` (configuration not stated)?
Apoferritin bind: inactive; D2 antagonist: inactive; D2 ag-1: inactive; D2 ag-2: inactive; D2 PAM-1: inactive; D2 PAM-2: inactive

What do the screens show for `CC1=C(C)/C(=N\OS(=O)(=O)c2ccccc2)C=CC1=O`?
Apoferritin bind: 28µM; D2 antagonist: inactive; D2 ag-1: inconclusive; D2 ag-2: inactive; D2 PAM-1: inactive; D2 PAM-2: inactive

How did CC(C)NC(=O)/C(C#N)=C\c1ccc(N(C)C)o1 do in these assays?
Apoferritin bind: inconclusive; D2 antagonist: 40; D2 ag-1: inactive; D2 ag-2: inactive; D2 PAM-1: inactive; D2 PAM-2: inactive

Results for CC1=C(C)CC(C(=O)NCCc2ccccc2)C(C(=O)O)C1 (configuration not stated) ?
Apoferritin bind: inactive; D2 antagonist: inactive; D2 ag-1: inactive; D2 ag-2: inactive; D2 PAM-1: inactive; D2 PAM-2: inactive
